In the supplement of paper PMC9492666:
Where a name gives a salt, the structure may show the parent alone.

Test system: MDA-MB-231
Assay: relative cell viability, compound + erastin, vs DMSO (fraction of DMSO control); higher = less growth inhibition
Conditions: 72 h
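Note: viability read by CCK-8 kit in 96-well plates, part of a combination screen pairing lipid-metabolism-targeting compounds with erastin.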

In order of falling relative cell viability:
1. COC(=O)c1sccc1S(=O)(=O)Nc1ccc(Nc2ccccc2)cc1OC + CCOc1ccccc1-n1c(C(C)N2CCN(C(=O)COc3ccc(Cl)cc3)CC2)nc2ccccc2c1=O [erastin]  1.1
2. CC[C@H](C)C(=O)O[C@H]1C[C@H](O)C=C2C=C[C@H](C)[C@H](CC[C@@H](O)C[C@@H](O)CC(=O)O)[C@H]21 [Pravastatin sodium] + CCOc1ccccc1-n1c(C(C)N2CCN(C(=O)COc3ccc(Cl)cc3)CC2)nc2ccccc2c1=O [erastin]  1.05
3. C=CCc1ccc(O)c(-c2cc(CC=C)ccc2O)c1 [Magnolol] + CCOc1ccccc1-n1c(C(C)N2CCN(C(=O)COc3ccc(Cl)cc3)CC2)nc2ccccc2c1=O [erastin]  1.02
4. NC(=O)c1ncn([C@@H]2O[C@H](CO)[C@@H](O)[C@H]2O)c1N [AICAR (Acadesine)] + CCOc1ccccc1-n1c(C(C)N2CCN(C(=O)COc3ccc(Cl)cc3)CC2)nc2ccccc2c1=O [erastin]  0.973
5. CC(C)(Oc1ccc(CCNC(=O)c2ccc(Cl)cc2)cc1)C(=O)O [Bezafibrate] + CCOc1ccccc1-n1c(C(C)N2CCN(C(=O)COc3ccc(Cl)cc3)CC2)nc2ccccc2c1=O [erastin]  0.937
6. O=C1c2cccc(O)c2C(=O)c2c(O)cccc21 [Antrapurol] + CCOc1ccccc1-n1c(C(C)N2CCN(C(=O)COc3ccc(Cl)cc3)CC2)nc2ccccc2c1=O [erastin]  0.903
7. Cc1ccc(CN(CC(O)COc2cccc3[nH]ccc23)C(C)(C)C)cc1 (configuration not stated) + CCOc1ccccc1-n1c(C(C)N2CCN(C(=O)COc3ccc(Cl)cc3)CC2)nc2ccccc2c1=O [erastin]  0.846
8. CCC(CC)CC1(C(=O)Nc2ccccc2SC(=O)C(C)C)CCCCC1 [Dalcetrapib] + CCOc1ccccc1-n1c(C(C)N2CCN(C(=O)COc3ccc(Cl)cc3)CC2)nc2ccccc2c1=O [erastin]  0.839
9. CCCc1c(OCCCOc2ccc(OCC(=O)O)cc2)ccc(C(C)=O)c1O + CCOc1ccccc1-n1c(C(C)N2CCN(C(=O)COc3ccc(Cl)cc3)CC2)nc2ccccc2c1=O [erastin]  0.833
10. CN(C)CCOC(=O)COc1ccc(Cl)cc1 [Meclofenoxate hydrochloride] + CCOc1ccccc1-n1c(C(C)N2CCN(C(=O)COc3ccc(Cl)cc3)CC2)nc2ccccc2c1=O [erastin]  0.81
11. COC(=O)c1cc(Cl)c(O)c(S(=O)(=O)Nc2cc(-c3ccccc3)c(F)cc2F)c1 + CCOc1ccccc1-n1c(C(C)N2CCN(C(=O)COc3ccc(Cl)cc3)CC2)nc2ccccc2c1=O [erastin]  0.806
12. Cc1cc(SCc2sc(-c3ccc(C(F)(F)F)c(F)c3)nc2C)ccc1OCC(=O)O + CCOc1ccccc1-n1c(C(C)N2CCN(C(=O)COc3ccc(Cl)cc3)CC2)nc2ccccc2c1=O [erastin]  0.799
13. CCC(=O)Nc1cccc(Oc2nc(Nc3ccc(N4CCN(C)CC4)cc3OC)ncc2Cl)c1 + CCOc1ccccc1-n1c(C(C)N2CCN(C(=O)COc3ccc(Cl)cc3)CC2)nc2ccccc2c1=O [erastin]  0.795
14. CC1(C)C[C@H]2C3=CC[C@@H]4[C@@]5(C)CC[C@H](O)[C@@](C)(CO)[C@@H]5CC[C@@]4(C)[C@]3(C)C[C@H](O)[C@@]2(CO)[C@@H](O)[C@@H]1O [Gymnemagenin] + CCOc1ccccc1-n1c(C(C)N2CCN(C(=O)COc3ccc(Cl)cc3)CC2)nc2ccccc2c1=O [erastin]  0.785
15. COc1ccc(-c2cc(=O)c3c(O)c(OC)c(OC)c(OC)c3o2)cc1OC + CCOc1ccccc1-n1c(C(C)N2CCN(C(=O)COc3ccc(Cl)cc3)CC2)nc2ccccc2c1=O [erastin]  0.784
16. O=C(O)CN(CC(=O)O)c1ccccc1OCCOc1ccccc1N(CC(=O)O)CC(=O)O + CCOc1ccccc1-n1c(C(C)N2CCN(C(=O)COc3ccc(Cl)cc3)CC2)nc2ccccc2c1=O [erastin]  0.765
17. C[C@@H]1C(=O)O[C@H]2[C@H](O)[C@@]34O[C@@H]5OC(=O)[C@H](O)[C@@]56[C@H](C(C)(C)C)[C@H](O)C(OC3=O)[C@]64[C@@]12O (some centres not stated) [Ginkgolide C] + CCOc1ccccc1-n1c(C(C)N2CCN(C(=O)COc3ccc(Cl)cc3)CC2)nc2ccccc2c1=O [erastin]  0.747
18. O=c1ccc2cc(O)c(O)cc2o1 [Esculetin] + CCOc1ccccc1-n1c(C(C)N2CCN(C(=O)COc3ccc(Cl)cc3)CC2)nc2ccccc2c1=O [erastin]  0.711
19. O=C(Nc1ccccc1)c1cc([N+](=O)[O-])ccc1Cl + CCOc1ccccc1-n1c(C(C)N2CCN(C(=O)COc3ccc(Cl)cc3)CC2)nc2ccccc2c1=O [erastin]  0.706
20. CN(CCOc1ccc(CC2SC(=O)NC2=O)cc1)c1ccccn1 (configuration not stated) [Rosiglitazone] + CCOc1ccccc1-n1c(C(C)N2CCN(C(=O)COc3ccc(Cl)cc3)CC2)nc2ccccc2c1=O [erastin]  0.697
21. O=C(O)c1ccnc(N2CC(O)(c3ccc(OCc4c(-c5c(Cl)cccc5Cl)noc4C4CC4)cc3Cl)C2)c1 [Cilofexor] + CCOc1ccccc1-n1c(C(C)N2CCN(C(=O)COc3ccc(Cl)cc3)CC2)nc2ccccc2c1=O [erastin]  0.692
22. CC(C)=CCC[C@](C)(O)[C@H]1CC[C@]2(C)[C@@H]1[C@H](O)C[C@@H]1[C@@]3(C)CC[C@H](O)C(C)(C)[C@@H]3[C@@H](O[C@@H]3O[C@H](CO)[C@@H](O)[C@H](O)[C@H]3O)C[C@]12C [Ginsenoside Rh1] + CCOc1ccccc1-n1c(C(C)N2CCN(C(=O)COc3ccc(Cl)cc3)CC2)nc2ccccc2c1=O [erastin]  0.663
23. CC(C)(Oc1ccc(C(=O)c2ccc(Cl)cc2)cc1)C(=O)O [Choline Fenofibrate] + CCOc1ccccc1-n1c(C(C)N2CCN(C(=O)COc3ccc(Cl)cc3)CC2)nc2ccccc2c1=O [erastin]  0.662
24. CC(C)OC(=O)C(C(=O)OC(C)C)=C1SC=CS1 [Malotilate] + CCOc1ccccc1-n1c(C(C)N2CCN(C(=O)COc3ccc(Cl)cc3)CC2)nc2ccccc2c1=O [erastin]  0.644
25. COC(=O)CN(c1ccc(CN(c2ccc(OCc3ccc(C)cc3)c(C(=O)OC)c2)S(=O)(=O)Cc2ccccc2)cc1)S(C)(=O)=O + CCOc1ccccc1-n1c(C(C)N2CCN(C(=O)COc3ccc(Cl)cc3)CC2)nc2ccccc2c1=O [erastin]  0.643
26. O=C(Oc1ccc([N+](=O)[O-])cc1)N1CCC(C(O)(c2ccc3c(c2)OCO3)c2ccc3c(c2)OCO3)CC1 + CCOc1ccccc1-n1c(C(C)N2CCN(C(=O)COc3ccc(Cl)cc3)CC2)nc2ccccc2c1=O [erastin]  0.641
27. CC1=C[C@]2(O)O[C@@]3(CC2=C(C)C)[C@@H](C)CC[C@@H]13 [Curcumenol] + CCOc1ccccc1-n1c(C(C)N2CCN(C(=O)COc3ccc(Cl)cc3)CC2)nc2ccccc2c1=O [erastin]  0.639
28. Nc1ccc(O)c(C(=O)O)c1 [Mesalamine] + CCOc1ccccc1-n1c(C(C)N2CCN(C(=O)COc3ccc(Cl)cc3)CC2)nc2ccccc2c1=O [erastin]  0.585
29. CCC1C(O)C2C3CCC(C(C)CCO)C3(C)CCC2C2(C)CCC(O)CC12 (configuration not stated) + CCOc1ccccc1-n1c(C(C)N2CCN(C(=O)COc3ccc(Cl)cc3)CC2)nc2ccccc2c1=O [erastin]  0.58
30. NC(=O)c1cccc(-c2cccc(OC(=O)NC3CCCCC3)c2)c1 + CCOc1ccccc1-n1c(C(C)N2CCN(C(=O)COc3ccc(Cl)cc3)CC2)nc2ccccc2c1=O [erastin]  0.568
31. N#Cc1c(O)c2c(-c3ccc(-c4ccccc4O)cc3)csc2[nH]c1=O + CCOc1ccccc1-n1c(C(C)N2CCN(C(=O)COc3ccc(Cl)cc3)CC2)nc2ccccc2c1=O [erastin]  0.51
32. Fc1ccc(-c2c3cccc(C(F)(F)F)c3nn2Cc2ccc(F)cc2Cl)cc1 + CCOc1ccccc1-n1c(C(C)N2CCN(C(=O)COc3ccc(Cl)cc3)CC2)nc2ccccc2c1=O [erastin]  0.509
33. CC(C)[C@H](N=C(NS(=O)(=O)c1ccc(Cl)cc1)N1C[C@H](c2ccccc2)C(c2ccc(Cl)cc2)=N1)C(N)=O + CCOc1ccccc1-n1c(C(C)N2CCN(C(=O)COc3ccc(Cl)cc3)CC2)nc2ccccc2c1=O [erastin]  0.429
34. COc1ccc(-c2coc3cc(OC)ccc3c2=O)cc1 [4',7-Dimethoxyisoflavone] + CCOc1ccccc1-n1c(C(C)N2CCN(C(=O)COc3ccc(Cl)cc3)CC2)nc2ccccc2c1=O [erastin]  0.427
35. O=C(Nc1ccccc1)N1CCN(c2nc(-c3ccccc3)ns2)CC1 + CCOc1ccccc1-n1c(C(C)N2CCN(C(=O)COc3ccc(Cl)cc3)CC2)nc2ccccc2c1=O [erastin]  0.353
36. Cc1c(C(=O)NN2CCCCC2)nn(-c2ccc(Cl)cc2Cl)c1-c1ccc(Cl)cc1 [Rimonabant] + CCOc1ccccc1-n1c(C(C)N2CCN(C(=O)COc3ccc(Cl)cc3)CC2)nc2ccccc2c1=O [erastin]  0.273
37. N#Cc1ccc(Oc2cccc(NC(=O)Nc3ccc(Cl)c(C(F)(F)F)c3)c2)cc1 + CCOc1ccccc1-n1c(C(C)N2CCN(C(=O)COc3ccc(Cl)cc3)CC2)nc2ccccc2c1=O [erastin]  0.127
